Hit rate of the full screen: of about 360,000 compounds, about 2,300 (0.64%) were called active.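 How the source made its calls: active means compounds giving at least 50% protection of heart cells from peroxide-induced death in the single-dose screen, raw or plate-pattern-corrected value; inactive means the rest.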 Shown is part of a subset that was picked to be rich in actives.
Experiment: cardioprotection against H2O2-induced cell death, primary screen, uHTS, H9c2 cells, ATPLite luminescence (AID 588492);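 further: 0% = DMSO wells with peroxide and 100% = DMSO wells without peroxide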
Conditions: H9c2 cardiomyocytes, H2O2 injury protection, 2 h, at 20 µM, stronger effect = higher value
For `CCOc1cc(N2CCOCC2)c(OCC)cc1NC(=O)C1=NN(c2cccc(C)c2)C(=O)CC1`, the protection from H2O2 cell death was 15.6% (inactive). With `COCc1c(C(=O)N/N=C\c2cccnc2)nnn1-c1nonc1N` the protection from H2O2 cell death was -0.9% (inactive). In the case of `CCc1ccc(/C=N/NC(=O)c2nnn(-c3nonc3N)c2CN2CCc3ccccc32)cc1`, the protection from H2O2 cell death was -2.2% (inactive). With `CC(C)C(=O)N1CCN(c2nc(-c3ccccc3)c3c(c2C#N)CC(C)(C)OC3)CC1` the protection from H2O2 cell death was 15.1% (inactive). In the case of `Cc1[nH]n(-c2cccc(Cl)c2)c(=O)c1/C=N/n1c(C)nc2ccccc2c1=O`, the protection from H2O2 cell death was 50.4% (active). With `Cc1nc(N2CCN(c3ccccn3)CC2)c2c(C)c(C(=O)Nc3ccc(F)cc3)sc2n1` the protection from H2O2 cell death was 71.4% (active). For `C#Cc1cc(N2CCN(C(=O)c3ccoc3)CC2)n2nc(-c3cccc(Cl)c3)cc2n1`, the protection from H2O2 cell death was 84.5% (active). In the case of `COc1ccc2c(c1)C(NS(=O)(=O)OCC(Cl)(Cl)Cl)CCC2` (centres undefined), the protection from H2O2 cell death was -4.5% (inactive). In the case of `NC(=O)Cn1c(=O)oc2ccccc21`, the protection from H2O2 cell death was 6.1% (inactive). In the case of `COc1ccc(N2C(=O)CNC2=S)cc1`, the protection from H2O2 cell death was 5.9% (inactive). In the case of `Cc1ccc(C(=O)C(C)OC(=O)Cc2n[nH]c(=O)c3ccccc23)cc1C` (centres undefined), the protection from H2O2 cell death was 12.9% (inactive). In the case of `CCN(CC(=O)Nc1ccc2c(c1)OCO2)S(=O)(=O)c1ccccc1`, the protection from H2O2 cell death was -7.6% (inactive). In the case of `COc1ccc(Cl)cc1NC(=O)CCS(=O)(=O)c1cc2c(cc1C)NC(=O)CO2`, the protection from H2O2 cell death was 54.6% (active). In the case of `Cc1ccc(-c2ccc(/C=N/NC(=O)CN3CCOCC3)o2)cc1[N+](=O)[O-]`, the protection from H2O2 cell death was 7.6% (inactive). In the case of `CCOC(=O)c1cnc(-n2nc(C)cc2C)nc1NNc1cc(C)nc(-c2ccccc2)n1`, the protection from H2O2 cell death was 78.5% (active). With `COc1ccc2c(c1)c(=Cc1ccc(N(C)C)cc1)c1cc(-c3ccccc3)[n+](C)n12` the protection from H2O2 cell death was -20% (inactive). With `Cn1c(C(=O)N2CCC(C(N)=O)CC2)cc2c(=O)n(C)c3ccccc3c21` the protection from H2O2 cell death was 1.2% (inactive). In the case of `Cc1ccc(C)c(NC(=O)COC(=O)c2nn(C)c(=O)c3ccccc23)c1`, the protection from H2O2 cell death was 7% (inactive). In the case of `COc1ccc(-c2[nH]ncc2CN(C)Cc2cccnc2)c(F)c1`, the protection from H2O2 cell death was -2.7% (inactive). With `C[C@H](O)[C@@H]1C(=O)N2CCc3c([nH]c4ccccc34)[C@@H]2C[C@@H]1N(C)C(=O)Nc1ccc(F)cc1` the protection from H2O2 cell death was -2.1% (inactive). With `CCOc1cccc(-c2nnc(SCC(=O)NC3CC3)n2C)c1` the protection from H2O2 cell death was -1.8% (inactive). For `COC(=O)CN(c1cccc(C(C)=O)c1)S(C)(=O)=O`, the protection from H2O2 cell death was -1% (inactive). In the case of `COc1ccc(-c2ccc3[nH]c4c(c3c2)CCN2C[C@H]3[C@H](C)ON(C)[C@H]3C[C@@H]42)cc1`, the protection from H2O2 cell death was 54.5% (active). In the case of `COc1ccc(N2CCN(Cc3ccc(Br)s3)CC2)cc1`, the protection from H2O2 cell death was -6.8% (inactive).

Reference: PubChem BioAssay AID588492 (Sanford-Burnham Center for Chemical Genomics, 2011)
